# Results as given in PubChem BioAssay (NCI).
# About 83,000 compounds went through this panel and 20% of them were active in at least one assay; those are over-represented in the sample as a whole.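 In brief: 96-well plates, 48 h treatment, single concentration, percent growth endpoint.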 A number with no mark means an inactive call. Calls of active or inactive are those of the source. The calls were made as follows: active = growth percent below 10; inactive = the rest.
# Test system: HL-60(TB) leukemia
# Test: NCI-60 one-dose screen, 48 h (100 = growth as untreated, 0 = no growth, -100 = all killed)
# Conditions: 10 µM unless noted
row,Compound,growth
1,Cc1ccc(-c2nc(N3CCN(CC(=O)Nc4ccc(Cl)c(C(F)(F)F)c4)CC3)c3ccccc3n2)cc1,97.6%
2,O=C(O)c1cn(C2CC2)c2cc(N3CCN(Cc4nnc(Nc5ccccc5)o4)CC3)c(F)cc2c1=O,91.4%
3,CNC(=O)c1cc(Cn2nc(C)c(NC(=O)Nc3ccc(Cl)c(C(F)(F)F)c3)c2C)ccn1,103%
4,Cc1nc(NC(=S)Nc2ccc(F)cc2)sc1C(=O)NNC(=S)Nc1ccc(F)cc1,48.3%
5,COc1cc2c(cc1OC)C(=O)/C(=C/c1cc(-c3ccc4c(c3)OCO4)n[nH]1)C2,-43.8% (active)
6,CCOC(=O)CCN(c1c(Cl)ssc1=O)C(C)C,101%
7,Cn1cnc([N+](=O)[O-])c1S(=O)(=O)Oc1ccccc1,54.3%
8,CCCCN(CCCC)CCC(=O)c1ccc(OC)c2ccccc12,81.1%
9,Cc1nc([N+](=O)[O-])c(Sc2nncc(-c3ccccc3)n2)n1C,91.7%
10,COc1ccc(NC2=C(Br)C(=O)C(C)=C(C)C2=O)cc1,11.7%
11,Cc1nc(Nc2nc3ccccc3o2)nc(-c2cccc([N+](=O)[O-])c2)c1C(=O)Nc1ccc(F)c(Cl)c1,-22.1% (active)
12,Cc1c[nH]c(=O)n(Cc2nnc(CCC(=O)c3nc4ccccc4[nH]3)o2)c1=O,-0.434% (active)
13,CCC1=C(c2ccc(OC)cc2)C(C)(C)Oc2c1ccc(O)c2CN1CCCC1,-25.4% (active)
14,CC(C)N(CCCC#N)C(C)C,102%
15,COc1ccccc1C(=O)NC(=S)Nc1ccc(-c2nc3ccccc3[nH]2)cc1,59.7%
16,COc1ccc(-c2nc(SCCC(C)C)nc(N/N=C\c3cccc([N+](=O)[O-])c3)c2C#N)cc1,97%
17,COc1cccc2c(=O)c3c(sc12)c(NCCN(C)C)nc1ccccc13,15.1%
18,CC(CNC(Cc1ccccc1)c1ccccc1)NC(Cc1ccccc1)c1ccccc1 (stereo not given),26.2%
19,O=C1C(=O)c2c(nc3ccc(C(F)(F)F)cn23)-c2ccccc21,-47% (active)
20,Cc1ccc(-c2nc(N3CCN(C(=O)c4ccc(OC(F)(F)F)cc4)CC3)c3ccccc3n2)cc1,97.5%

row,Compound,growth
1,CCC(C)[C@H](NC(=O)NC(=O)NC(=O)CI)C(=O)OC (stereo not given in full),71.8%
2,Cc1ncc(C(=O)Nc2ccc(CN3CCN(C)CC3)c(C(F)(F)F)c2)cc1C#Cc1c(N)ncc2ccccc12,-51.1% (active)
3,NC(N)=Nc1ccc(/C=C2\C=Cc3ccccc32)cc1,61.6%
4,COC(=O)Nc1nc2ccc(C(=O)c3ccc(N(C)C4COC4)cc3)cc2[nH]1,-28.8% (active)
5,O=C(CN(C1CCCCC1)C1CCCCC1)Nc1ccc(S(=O)(=O)c2ccc(NC(=O)CN(C3CCCCC3)C3CCCCC3)cc2)cc1,-39.3% (active)
6,COc1cc(C(C)n2cc(-c3ccccc3)nn2)ccc1OC1CCCCC1 (stereo not given),43.7%
7,CC(C(=O)O)N1C(N)=NNC1c1ccccc1O (stereo not given),92.8%
8,COc1cccc(C2C3=C(COC3=O)N(CCO)c3cc4c(cc32)OCCO4)c1 (stereo not given),-16.1% (active)
9,O=S(=O)(Cc1ccc(Cl)cc1Cl)c1ccc(Cl)cc1,10.5%
10,O=c1ccn(C2OC(F)(CO)C(O)C2F)c(=O)[nH]1 (stereo not given),114%
11,Cc1ccc(O)c(N)c1,115%
12,C=C(C)[C@@H]1CC[C@]2(C)[C@H](CC[C@@H]3[C@@H]([C@@](C)(O)CCC=C(C)C)CC[C@]32C)[C@@]1(C)CCC(=O)N1CCN(C)CC1,-32.3% [100 µM] (active)
13,N#Cc1nc(-c2ccc(F)cc2)oc1S(=O)(=O)N1CCCCC1,32.4%
14,COc1ccccc1/C=C(/C(=O)c1ccccc1)c1ccccc1,71.8%
15,OCc1ccc(N2CCc3cccc(F)c3C2)cc1Cl,80.5% [0.1 µM]
16,CCN1CCN(CC(=O)Nc2nc3ccc(NCc4ccc(Cl)cc4)cc3s2)CC1,29%
17,O=C(O)C(CCc1ccccc1)NCc1ccccc1 (stereo not given),110%
18,NC(=O)c1c(NC(=O)c2ccc(C(F)(F)F)cc2Cl)sc2c1CCC(=O)C2,-12.9% (active)
19,CC(O)(c1ccccc1)C(c1ccccc1)C1CCCCN1 (stereo not given),78.9%
20,C=C1C(=O)O[C@H]2[C@H]1CC/C(COC(=O)c1cccc3ccccc13)=C\CC[C@@]1(C)O[C@@H]21,-47.2% (active)
